# Measurements reported in PubChem BioAssay AID651791 (National Center for Advancing Translational Sciences (NCATS), 2012).
# Records with an inconclusive call do not appear. Calls of active or inactive are those of the source. Calls follow the shape of the dose curve; as a rule, active = well fitted inhibition curve with a large enough effect; inconclusive = small, poorly fitted or top-dose-only effect; inactive = no such curve, though single readings can be large or run the other way.
# Assay: InCell qHTS Assay for Inhibitors of the mTORC1 Signaling Pathway in MEF (Tsc2-/-, p53-/-) Cells: Hit Validation;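 also: phospho-S6 Ser235/236 signal normalized to propidium iodide cell count per well; nearly all actives have a fitted effect of over 75% in size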
# Settings: phospho-rpS6 immunofluorescence, 24 h; activity change, negative = inhibition: at 38.3 µM (top of the series)
# Potency is read from the fitted curve at half-maximal effect.
SMILES,Potency,"activity change, negative = inhibition [%]"
COc1cc(OC)c(NC(=O)Nc2ccc3c(c2)N(C)C(=O)c2ccccc2S3)cc1Cl,13.1 µM (active),–
Cn1ccc2c(OCC(=O)Nc3ccc(OC(F)(F)F)cc3)cccc2c1=O,–,-100
COc1cccc(-n2c(-c3ccc(C)cc3)cc3c2CC(C)(C)CC3=O)c1,–,-6.41
Cc1cccc(NC(=O)Cn2cc(C(=O)c3ccco3)c3ccccc32)c1C,–,-100
CCS(=O)(=O)c1ncc(Cl)c(C(=O)N(Cc2ccccc2)Cc2ccco2)n1,3.69 µM (active),–
CC(C)(C)C1CCc2c(sc(NC(=O)C3c4ccccc4Oc4ccccc43)c2C(N)=O)C1 (configuration not stated),–,-100
COc1ccc(Cl)cc1NC(=O)CSc1nc(-c2ccco2)cc(C(F)(F)F)n1,–,-100
CCC1CCc2nc3sc(C(=O)Nc4ccc(C)cc4)c(N)c3cc2C1 (configuration not stated),–,-100
COc1cc(C(=O)N(CCCN(C)C)c2nc3c(OC)cccc3s2)cc(OC)c1OC,–,-100
Cc1cccc(C2C=C(c3ccc(C)c(C)c3)Nc3nnnn32)c1 (configuration not stated),–,-17.1
COC(=O)c1ccc(Nc2nnc(-c3ccc(C)c(S(=O)(=O)N4CCN(C)CC4)c3)c3ccccc23)cc1,–,-100
COC(=O)c1c(C)oc2ccc(N(C(=O)c3ccncc3)S(=O)(=O)c3ccc(OC)cc3)cc12,–,-25.4
Nc1c(C(=O)NCc2ccccc2)nnn1Cc1cccc(Br)c1,–,-100
O=C(c1ccco1)n1nc(-c2ccc(Cl)cc2)nc1NCc1ccccc1,–,-100
CC1CCN(S(=O)(=O)c2ccc3nc(Nc4cccc(C(F)(F)F)c4)ccc3c2)CC1,–,-100
CCOC(=O)c1c(NC(=O)c2ccc(S(=O)(=O)N3CCC(C)CC3)cc2)sc2c1CCN(C)C2,–,1.72
CCOc1cc(C(=O)Nc2ccc(-c3cn4cccnc4n3)cc2)cc(OCC)c1OCC,–,-100
COc1ccc(-c2nc(C)c(CCNC(=O)c3ccccc3Br)s2)cc1OC,–,-100
CCc1ccc(-c2nc(CSCC(=O)NCc3ccc(C)cc3)c(C)o2)cc1,–,-100

SMILES,Potency,"activity change, negative = inhibition [%]"
CCOc1ccc(NC(=O)CSc2oc(-c3ccc(F)cc3)nc2S(=O)(=O)c2ccc(C)cc2)cc1,4.65 µM (active),–
CCc1ccc(S(=O)(=O)N(C(=O)c2ccncc2)c2ccc3oc(C)c(C(=O)OC)c3c2)cc1,–,-100
Cc1ccc(NC(=O)COc2ccc(-c3nn(C)c(=O)c4ccccc34)cc2)c(C)c1,–,-100
O=C(NCc1ccccc1)c1ccc2c(c1)N(Cc1ccccc1F)C(=O)c1ccccc1S2=O (configuration not stated),–,-100
Cc1ccc(-n2ncc(C(=O)NCCCN3CCc4ccccc4C3)c2C2CCN(C(=O)OC(C)(C)C)CC2)c(C)c1,–,-100
O=C(CC1(O)C(=O)N(CCc2ccccc2)c2ccc(Br)cc21)c1ccccc1O (configuration not stated),–,1.72
CCOC(=O)C1=C(CN2CCN(c3cc(C)ccc3C)CC2)NC(=O)NC1c1ccc(Cl)cc1 (configuration not stated),–,-100
CC(C)OCCCn1c(=O)c2ccccc2n2c(-c3ccc(F)cc3)nnc12,–,-100
CCC(C(=O)N1CCN(c2cccc(C)c2C)CC1)n1nc(C)c2sc3ccccc3c2c1=O (configuration not stated),–,-100
O=C(NC1CCN(Cc2ccccc2)CC1)c1ccc(Cn2c(=O)c3ccccc3n(Cc3ccc(F)cc3)c2=O)cc1,–,-100
O=C(Nc1ccc(-c2cc(C(F)(F)F)nn2-c2ccccc2)cc1)c1cccc(F)c1,–,-100
O=C(CN(CCc1ccccc1)S(=O)(=O)c1ccccc1)NCc1ccc(Cl)cc1,–,-100
COc1ccc(C)cc1NC(=O)CSc1ccc(-c2ccccn2)nn1,–,-100
CCN1CCC(N(Cc2ccc(F)cc2)C(=O)Nc2ccc(C)c(F)c2)CC1,–,-100
O=C(NCc1ccc(F)cc1)c1ccc2c(Cl)c3c(nc2c1)CCCC3,–,-100
COc1ccc(N2CCN(C(=O)C(C)n3nc(C)c4sc5ccccc5c4c3=O)CC2)cc1 (configuration not stated),–,-100
CCC(C)n1c(SCc2c(F)cccc2Cl)nc2ccsc2c1=O (configuration not stated),–,-100
CCOc1cc(CNc2ccc(O)cc2)cc(Cl)c1OCc1ccccc1,–,-100
